# Hits are enriched below; roughly 6.6% of the tested compounds scored in any of these assays.
# KB-V1 MDR tox = qHTS assay for MDR1-selective chemotherapeutics: Primary screen using the drug-selected MDR subline cells KB-V1. KB-V1 MDR cells viability, CellTiter-Glo, 72 h. AID 1347076, 2019. actives 3.4% (n = 400,000). Potency, µM (top dose mostly 46.1 µM), actives largely listed as cytotoxic; further: on the % scale 0 is the no-effect control and ±100 the full control effect; nearly all actives have a fitted effect of over 60% in size
#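 Luminescent ATP read-out (CellTiter-Glo, 10 min) measures survival of drug-selected KB-V1 MDR cells after 72 h, 37 degrees C compound exposure. Medium: phenol-red-free DMEM, 10% FBS. Values from fitted concentration-response curves.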
# SW480 rereplic = A quantitative high throughput screen for small molecules that induce DNA re-replication in SW480 colon adenocarcinoma cells. SW480 DNA re-replication, Hoechst DNA content imaging, 48 h. Potency, µM (series often up to 46.1 µM), without a hit: at the top dose re-replication activation, usual class: activators. AID 624297, 2012. actives 1.8% (n = 340,000); further: % of control where 0% means no effect; nearly all actives have a fitted effect of over 55% in size
#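 Compounds, transferred as 23 nL by pin tool, were incubated with cells for 48 hr; DNA content per nucleus was then quantified by Hoechst staining and fluorescence plate imaging.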
# TSG101-PTAP inh = qHTS Assay for Iinhibitors of HIV-1 Budding by Blocking the Interaction of PTAP/TSG101; Tumor susceptibility gene 101 protein (Homo sapiens), Q99816; Fluorescence polarization, FITC-PTAP peptide / Tsg101 binding; Potency, µM (series often up to 115 µM), for the others: at the top dose activity change, negative = inhibition, usual class: inhibitors; 340,000 tested, under 10 active; active means well fitted inhibition curve with a large enough effect in the main read-out, with a control signal flat, not every such curve was filed as active; inconclusive means small, poorly fitted or top-dose-only effect, or effect the other way, or a change in a side signal; inactive means no such curve, though single readings can be large or run the other way; further: % of control where 0% means no effect
# Target sequence (Q99816 whole entry, looked up): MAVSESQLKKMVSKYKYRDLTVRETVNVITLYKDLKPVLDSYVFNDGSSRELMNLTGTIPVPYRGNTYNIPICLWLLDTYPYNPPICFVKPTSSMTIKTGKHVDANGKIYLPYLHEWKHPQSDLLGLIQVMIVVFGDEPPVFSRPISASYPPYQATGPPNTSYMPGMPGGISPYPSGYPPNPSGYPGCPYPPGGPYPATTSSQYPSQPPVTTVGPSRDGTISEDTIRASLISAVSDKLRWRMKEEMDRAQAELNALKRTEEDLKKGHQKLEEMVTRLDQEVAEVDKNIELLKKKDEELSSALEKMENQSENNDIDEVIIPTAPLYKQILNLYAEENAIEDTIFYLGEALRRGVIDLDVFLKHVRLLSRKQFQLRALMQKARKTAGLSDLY
#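 FP read-out: FITC-PTAP peptide, 50 nM final, binding Tsg101 binding domain, 10 uM final; 20 min, r.t.; 10 mM HEPES pH 7.5, 0.15 M NaCl, 0.01% Tween 20, 3 mM EDTA, 0.1 mM TCEP.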
# MCF10A rerep = A quantitative high throughput screen for small molecules that induce DNA re-replication in MCF 10a normal breast cells. MCF 10A DNA re-replication, Hoechst nuclear intensity, 48 h. Potency, µM (doses to about 46.1 µM), inactives show at the top dose activity, positive = re-replication, hits mostly activators. actives 2.9% (n = 350,000); further: % of control where 0% means no effect; nearly all actives have a fitted effect of over 50% in size
# RGS4 inhibitor = Inhibitors of Regulator of G Protein Signaling (RGS) 4: qHTS | AID 504845, 2011 | Transcreener GDP fluorescence polarization, RGS4-accelerated GTP hydrolysis | actives 0.039% (n = 390,000) | Regulator of G-protein signaling 4 (Homo sapiens), P49798 | Potency, µM (highest dose often 114 µM), inactives show at the highest dose activity change, negative = inhibition, actives largely listed as inhibitors; further: on the % scale 0 is the no-effect control and ±100 the full control effect; nearly all actives have a fitted effect of over 75% in size
#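 MLSMR compounds (23 nl, pin-transferred) preincubated 10 min at room temperature with a 500nM (2x) first reagent, then RGS4 at 900nM (2x) plus Transcreener GDP mix added; fluorescence polarization (620/688 nm) read before and after 90 min at 30 °C.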
# KB-3-1 tox = qHTS assay for MDR1-selective chemotherapeutics: Primary screen using the parental adenocarcinoma cell KB-3-1. KB-3-1 viability, CellTiter-Glo ATP luminescence, 72 h. actives 1.4% (n = 400,000). AID 1347075, 2019. Potency, µM (titrated, usually from 46.1 µM), hits mostly cytotoxic; further: on the % scale 0 is the no-effect control and ±100 the full control effect; nearly all actives have a fitted effect of over 60% in size
#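 Using CellTiter-Glo luminescence, growth of non-resistant KB-3-1 adenocarcinoma cells is assessed 72 h after pin-tool compound addition at 37 °C. Normalized responses across the concentration series yield fitted curves.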
# The depositor's hits bear a star; i = inactive; u = inconclusive; x = no result shown. Unless noted, the call rests on the fitted dose curve; in most records, active means well fitted curve in the direction sought with a large enough effect; inconclusive means small, poorly fitted or top-dose-only effect, or another doubt; inactive means no such curve, though single readings can be large; an effect the other way counts as inactive or inconclusive. Potency means the concentration at half of the fitted maximal effect.
SMILES,KB-V1 MDR tox,SW480 rereplic,TSG101-PTAP inh,MCF10A rerep,RGS4 inhibitor,KB-3-1 tox
CN(CC(=O)Nn1cnnc1)S(=O)(=O)c1ccc(Br)cc1,i,-5%,-6%,14%,1%,i
Clc1ccccc1Cn1c(/C=C/c2ccco2)nc2ccccc21,13µM*,x,0%,18µM*,u,u
CCCC(=O)N/C(N)=N/c1nc(C)c2cc(C)ccc2n1,i,-1%,-7%,10%,7%,18µM*
Cc1cc(C)c(Cn2c3ccccc3c3cnn(CC(=O)NCC(C)c4ccccc4)c(=O)c32)c(C)c1 (stereo unspecified),i,x,x,x,-28%,i
CCn1c(SCC(=O)Nc2cccc(S(=O)(=O)N(C)c3ccccc3)c2)nnc1C1CC1,21µM*,3%,1%,12%,-5%,i
Cc1ccc(Cn2ccc(NC(=O)c3cc(-c4ccc(Cl)c(Cl)c4)on3)n2)cc1,i,x,x,x,-4%,i
CC(=NN=C(C)c1ccc(O)cc1)c1ccc(O)cc1,i,-10%,-2%,14%,23%,u
CCCOc1ccc(NC(=O)CC2C(=O)N(c3cccc(OC)c3)C(=O)N2CCc2ccncc2)cc1 (stereo unspecified),x,x,x,x,5%,x
C/C(=N\NC(=O)c1cccc(Br)c1)c1ccccn1,1.5µM*,u,-2%,2.9µM*,-17%,u
COc1ccc(OCCOc2ccc(N(C)S(=O)(=O)c3ccccc3)cc2)cc1,i,3%,-4%,11%,-5%,i
COc1ccc(OCCCn2c(CCNC(=O)C3CCCCC3)nc3ccccc32)cc1,i,x,x,x,33%,i
O=C(O)Cn1nc(-c2ccc(Cl)cc2)ccc1=O,i,3%,1%,-1%,-12%,i
Cn1c(=O)c2cc(NC(=O)Cc3ccccc3F)ccc2n1-c1ccc(C(C)(C)C)cc1,i,x,x,x,x,u
Cc1cccc(C(=O)/C=C2/c3ccccc3CC(C)(C)N2C)c1,18µM*,-3%,-7%,19%,-10%,i
Cc1cc(C=CC#N)cc(C)c1Nc1nc(Nc2ccc3c(c2)OCO3)c2[nH]cnc2n1,u,x,x,x,x,18µM*
CC1(C)CC2CC(C)(CN2S(=O)(=O)c2cccc(C(=O)O)c2)C1 (stereo unspecified),i,-19%,-4%,-11%,-14%,i
Cc1ccc(C(=O)OCC(=O)NC(=O)NCc2ccccc2)cc1C,i,4%,-2%,10µM*,-7%,i
FC(F)Oc1ccc(NC(=S)NCc2ccccc2)cc1Cl,u,u,-5%,15%,-14%,u
Cc1nc(SCC(=O)Nc2ccccc2Cl)cc(-c2ccccc2)n1,x,x,x,x,7%,x
Cc1nc(N2CCN(c3ccccn3)CC2)c2c(C)c(C(=O)Nc3ccc(F)cc3Cl)sc2n1,u,u,-3%,16µM*,-1%,u
COc1ccc(CN2CCc3nc(SCC(=O)Nc4cc(C)cc(C)c4)[nH]c(=O)c3C2)cc1,u,x,x,x,-21%,i
Cc1ccc2c(c1)N(C(=O)N1CCC(C(=O)NCc3cccc(Br)c3)CC1)CCO2,i,x,x,x,-10%,u
O=S(=O)(Nc1c(F)cccc1F)c1ccc(Cl)nc1,i,0.92µM*,-4%,-17%,15%,i
Cc1cccnc1Nc1nc(-c2ccccn2)cs1,4.1µM*,u,-1%,9.2µM*,24%,1.5µM*
Cc1ccc(C(=O)N/N=C/c2cccc(OC(=O)/C=C/c3ccco3)c2)cn1,i,-1%,1%,-1%,u,i

# Screening data as filed in PubChem.
